Lassa entry: inhibitors of Lassa virus binding or entry into cells | Lassa virus pseudotyped entry inhibition, cell-based qHTS | Potency, µM (series often up to 49.2 µM), inactives show top-dose activity change, negative = inhibition, hits mostly inhibitors | 18,000 compounds, 4.1% hits | AID 720533
MARV entry inh: blocks Marburg virus binding or cell entry. Marburg virus pseudotype entry/binding inhibition, cell-based. Potency, µM (top dose mostly 49.2 µM), for the others: at the highest dose activity change, negative = inhibition, usual class: inhibitors. 18,000 compounds, 6.5% hits. AID 720532
Active calls of the source: *; ? = inconclusive; / = not tested or not shown; ! = a repeat was not active; [ ] = remark or other dose. Hits are enriched below; roughly 7.1% of the tested compounds scored in any of these assays. Calls come from the whole dose curve; tested in HEK293 cells. % is set by controls: 0 for no effect and ±100 for the full control effect; potency is the fitted concentration of half-maximal effect.

SMILES	Lassa entry	MARV entry inh
C=CCOC(=O)N[C@H](C(C(=O)OC)=C(C)NCc1ccccc1)c1ccc2c(c1)OCO2	-11.8%[8.59 µM]	?
Oc1ccc(Cl)c2cccnc12	-0.9%	12.7%
Cc1ccc(C=CC2=C[C@]3(C)C[C@]2(C)[C@H](c2ccc(C)cc2)CC3=O)cc1	-8.1%[8.59 µM]	-3.6%[8.59 µM]
CCCCC/C=C\C/C=C\C/C=C\C/C=C\CCCC(=O)Nc1ccc(O)cc1C	12.6µM*	?
CN(C)c1ccc2nc3ccc(=[N+](C)C)cc-3sc2c1	11.2µM*	3.55µM*
CC(C)CON=C1C[C@@H](O)[C@@H](O)[C@@H]2[C@H]3C(=O)N(Cc4ccc5c(c4)OCO5)C(=O)[C@@H]3CC[C@@H]12	8.0%[8.59 µM]	-29.9%[8.59 µM]
O=Nc1ccc(O)c2ncccc12	2.51µM*	3.98µM*
CN1[C@@H](C[C@@H](O)c2ccccc2)CCC[C@@H]1C[C@H](O)c1ccccc1	8.5%[17.8 µM]	?
CCOC(=O)CN1C(=O)[C@]2(OCCC=C[C@@H]2C)c2ccccc21	11.3%[8.59 µM]	1.2%[8.59 µM]
O=C1CC[C@@]2(O)[C@H]3Cc4ccc(O)c5c4[C@@]2(CCN3CC2CC2)[C@H]1O5	2.0%	-28.2%
COc1cc([C@@H]2c3cc4c(cc3C(O[C@@H]3O[C@@H]5CO[C@@H](C)O[C@H]5[C@H](O)[C@H]3O)C3COC(=O)[C@@H]32)OCO4)cc(OC)c1OP(=O)(O)O (stereo partly specified)	3.16µM*	2.82µM*
C=CCc1cccc(/C=N/NC(=O)CN2CCN(Cc3ccccc3)CC2)c1O	12.6µM*	?
CN(C)c1ccc(/C=C2\C(=O)Nc3ccccc32)cc1	14.1µM*	-25.0%
Cc1cccc(CN2CCN(C(c3ccccc3)c3ccc(Cl)cc3)CC2)c1 (stereo unspecified)	?	7.08µM*
COc1ccc(-c2cc3c(N)ncnc3o2)cc1	55.1%	91.1%
COC(=O)[C@H]1O[C@@H](c2c(OC)c(OC)c(C)c(OC)c2OC)[C@H](C)[C@@H](O)[C@@H]1C	1.7%[8.59 µM]	6.2%[8.59 µM]
CC(C)[C@@]1(NC(=O)[C@@H]2C[C@@H]3c4cccc5[nH]cc(c45)C[C@H]3N(C)C2)O[C@@]2(O)[C@@H]3CCCN3C(=O)[C@H](Cc3ccccc3)N2C1=O	35.5µM*!	7.08µM*
COc1cc(C(CCN2CCOCC2)c2c(OC)cc(OC)c3c(-c4ccccc4)cc(=O)oc23)cc(OC)c1OC (stereo unspecified)	4.47µM*	10µM*
CCOC(=O)CN1C(=O)[C@@]2(CC(C)=C[C@@H](COCc3ccccc3)O2)c2ccccc21	/	7.0%[8.59 µM]
CCCCCCN1C[C@H](n2cc(C3CC3)nn2)[C@@H](O)C[C@H]1c1ccc(C)cc1	-24.9%	-31.2%
CC1CC[C@@]2(OC1)OC1CC3C4CC[C@H]5CC(O)CC[C@@]5(C)C4CC[C@]3(C)C1C2C (stereo partly specified)	-8.1%	-3.0%
Fc1ccc(C(OCCN2CCN(CCCc3ccccc3)CC2)c2ccc(F)cc2)cc1	14.1µM*!	7.94µM*
CCOC(=O)C1Oc2ccccc2C(C(=O)OC)=C1C(=O)OC (stereo unspecified)	-4.6%	11.4%
COCC=CC1=CC2=CC(=O)C(C)(OC(=O)c3cnc4ccccc4n3)C(=O)C2=CN1Cc1ccccc1 (stereo unspecified)	4.2%[8.59 µM]	18.6%[8.59 µM]
Cc1nc(Nc2ncc(C(=O)Nc3c(C)cccc3Cl)s2)cc(N2CCN(CCO)CC2)n1	?	12.6µM*
SMILES	Lassa entry	MARV entry inh
Cc1occc1C(=O)Nc1cccc(-c2nc(CNC(=O)c3ccc(N4CCCCC4)cc3)c(C)o2)c1	?	-26.1%
CCN(CC)CCOC(=O)C(c1ccccc1)C1CCCCC1 (stereo unspecified)	-10.8%	?
Fc1ccc(-c2ncn(CCCN3CCOCC3)c2-c2ccncc2)cc1	65.1%	-2.8%
O=C(Nc1n[nH]c2nc(-c3ccco3)ccc12)C1CC1	/	-14.3%
CCOC(=O)c1c(C)[nH]c2ccc3c(c12)CN1CCc2cc(OC)ccc2[C@@H]1O3	?	5.62µM*
COc1ccc(F)c(CN2CCOc3ccc(CN4CCC(Oc5cccnc5)CC4)cc3C2)c1	5.9%	?
CCN1C(=NCc2ccco2)N[C@@H](c2ccccc2)[C@H](C(=O)OC)[C@H]1C	-21.7%[8.59 µM]	12.8%[8.59 µM]
CC[C@H](C)[C@H]1O[C@]2(CC[C@@H]1C)C[C@@H]1C[C@@H](C/C=C(\C)[C@@H](O[C@H]3C[C@H](OC)[C@@H](O[C@H]4C[C@H](OC)[C@@H](O)[C@H](C)O4)[C@H](C)O3)[C@@H](C)/C=C/C=C3\CO[C@@H]4[C@H](O)C(C)=C[C@@H](C(=O)O1)[C@]34O)O2	14.1µM*	?
COc1ccccc1CNCCCCCCNCCCCCCCCNCCCCCCNCc1ccccc1OC	?	7.94µM*
COC(=O)C1=C(C)N(CC2CC2)C(=O)NC1c1ccccc1 (stereo unspecified)	1.1%[8.59 µM]	-5.3%[8.59 µM]
COc1ccc2c(c1)c(CC(=O)OCC(=O)O)c(C)n2C(=O)c1ccc(Cl)cc1	-3.3%	21.9%
CCN1C(=NCc2ccc3c(c2)OCO3)NC(CCc2ccccc2)C(C(=O)OC)=C1C (stereo unspecified)	48.8%[8.59 µM]	-29.8%[8.59 µM]
CCCCC(=O)O[C@H]1CC[C@H]2[C@@H]3CCc4cc(O)ccc4[C@H]3CC[C@]12C	?	-14.7%
COc1ccc(COC(=O)NN=C2C[C@@H](O)[C@@H](O)[C@@H]3[C@H]4C(=O)N(Cc5ccccc5)C(=O)[C@@H]4CC[C@@H]23)cc1	?	-25.3%[8.59 µM]
CC(=O)OC[C@H]1O[C@H](CCON=C(C)CCN2CCCc3nc(C)c(C)cc32)C=C[C@H]1OC(C)=O	-19.5%[8.59 µM]	-28.1%[8.59 µM]
C[C@@H]1COc2cc(F)ccc2S(=O)(=O)N1	8.3%	27.7%
CCCCCCN1C[C@@H](O)[C@H](n2cc(C3CC3)nn2)C[C@H]1c1ccc(OC)cc1	-8.2%	-21.9%
Cc1occc1C(=O)NCCN1Cc2ccccc2OC(c2ccccc2F)C1 (stereo unspecified)	-8.6%	?
COc1ccc(NC(=O)c2ccc(-c3ccc(-c4noc(C)n4)cc3C)cc2)cc1OCCN(C)C	22.4µM*	3.55µM*
COc1ccc(S(=O)(=O)N(CCO)c2ccccc2CN(C)CC=Cc2ccc(Cl)cc2)cc1	11.2µM*	10µM*
Oc1c(Cl)cc(Cl)c2cccnc12	?	12.6µM*
